The values below come from PubChem BioAssay (EPA / NIEHS).

Active and inactive are the calls of the source. The calls were made as follows: active = hit-call score of the fitted dose curve at least 0.9, where 1 is the maximum; inactive = score below 0.9.

Common to all, as to details: mRNA level, 48 h; actives raise or lower the signal
Read-out in test [1]: Insulin Like Growth Factor 1 (IGF1), IGF1 (gene 3479)
The test can be described thus: LTEA_HepaRG_IGF1: Life Technologies and Expression Analysis (LTEA) Assay for Insulin Like Growth Factor 1 (IGF1) using HepaRG (AID 2283506). The gist of the method: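 Differentiated human HepaRG cells were dosed for 48 h in serum-free induction medium with 0.5% DMSO, eight half-log concentrations up to 100 uM, in duplicate. IGF1 mRNA was quantified by qRT-PCR normalized to ACTB, GAPDH, POLR2A; bidirectional fitting versus DMSO.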

Read-out in test [2]: Intercellular Adhesion Molecule 1 (ICAM1), ICAM1 (gene 3383)
Put plainly: LTEA_HepaRG_ICAM1: Life Technologies and Expression Analysis (LTEA) Assay for Intercellular Adhesion Molecule 1 (ICAM1) using HepaRG (AID 2283507). The gist of the method: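 Differentiated HepaRG cells in serum-free induction medium were exposed in duplicate for 48 h to eight half-log concentrations up to 100 uM in 0.5% DMSO. Transcript levels were measured by qRT-PCR normalized to ACTB, GAPDH and POLR2A; bidirectional fits relative to DMSO.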

Read-out in test [3]: Insulin-like growth factor-binding protein 1 (IGFBP1), IGFBP1 (gene 3484)
The test can be described thus: LTEA_HepaRG_IGFBP1: Life Technologies and Expression Analysis (LTEA) Assay for Insulin-like growth factor-binding protein 1 (IGFBP1) using HepaRG (AID 2283508). Summed up:
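Differentiated human HepaRG cells in serum-free induction medium were exposed in duplicate for 48 h to eight concentrations, top 100 uM with half-log dilutions, in 0.5% DMSO. Transcript levels came from qRT-PCR normalised to ACTB, GAPDH and POLR2A, fitted bidirectionally against DMSO.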

Read-out in test [4]: Interleukin 6 (IL6), IL6 (gene 3569)
Put plainly: LTEA_HepaRG_IL6: Life Technologies and Expression Analysis (LTEA) Assay for Interleukin 6 (IL6) using HepaRG (AID 2283509). The gist of the method: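 Differentiated human HepaRG cells, plated 48 h then switched to serum-free induction medium, were exposed in duplicate for 48 h to eight half-log concentrations up to 100 uM in 0.5% DMSO. IL6 mRNA measured by qRT-PCR, normalized to ACTB/GAPDH/POLR2A.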

Read-out in test [5]: Interleukin 6 Receptor (IL6R), IL6R (gene 3570)
Put plainly: LTEA_HepaRG_IL6R: Life Technologies and Expression Analysis (LTEA) Assay for Interleukin 6 Receptor (IL6R) using HepaRG (AID 2283510). Summed up: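 Differentiated human HepaRG cells, plated 48 h then switched to serum-free induction medium, were dosed in duplicate for 48 h at eight half-log concentrations up to 100 uM in 0.5% DMSO. IL6R mRNA quantified by qRT-PCR, normalized to ACTB/GAPDH/POLR2A; bidirectional fit versus DMSO.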

Read-out in test [6]: Keratin 19 (KRT19), KRT19 (gene 3880)
Put plainly: LTEA_HepaRG_KRT19: Life Technologies and Expression Analysis (LTEA) Assay for Keratin 19 (KRT19) using HepaRG (AID 2283512). Summed up: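 Differentiated human HepaRG cells, plated 48 h, were exposed in duplicate for 48 h in serum-free induction medium to eight half-log concentrations up to 100 uM in 0.5% DMSO. KRT19 mRNA was quantified by qRT-PCR, normalized to ACTB, GAPDH and POLR2A, and fitted bidirectionally versus DMSO.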

Read-out in test [7]: JUN Transcription Factor, JUN (gene 3725)
The test can be described thus: LTEA_HepaRG_JUN: Life Technologies and Expression Analysis (LTEA) Assay for JUN Transcription Factor using HepaRG (AID 2283513). Summed up: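 Differentiated HepaRG cells were exposed to chemicals for 48 h in serum-free induction medium, 8 concentrations from 100 uM in half-log steps, 0.5% DMSO vehicle, in duplicate. JUN mRNA was quantified by TaqMan qRT-PCR, normalized to ACTB, GAPDH, POLR2A.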

Read-out in test [8]: Lipase C (LIPC), LIPC (gene 3990)
The test can be described thus: LTEA_HepaRG_LIPC: Life Technologies and Expression Analysis (LTEA) Assay for Lipase C (LIPC) using HepaRG (AID 2283514). Summed up: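 Differentiated human HepaRG cells in serum-free induction medium were exposed in duplicate for 48 h to eight concentrations (top 100 uM, half-log steps, 0.5% DMSO). LIPC mRNA was quantified by TaqMan qRT-PCR, normalized to ACTB, GAPDH and POLR2A, with bidirectional fitting versus DMSO.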

Read-out in test [9]: Lipoprotein lipase (LPL), LPL (gene 4023)
Put plainly: LTEA_HepaRG_LPL: Life Technologies and Expression Analysis (LTEA) Assay for Lipoprotein lipase (LPL) using HepaRG (AID 2283515). Summed up:
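Differentiated human HepaRG cells in serum-free induction medium were exposed in duplicate for 48 h to eight half-log concentrations (top 100 uM) in 0.5% DMSO. LPL mRNA was quantified by TaqMan qRT-PCR, normalized to ACTB, GAPDH and POLR2A.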

Read-out in test [10]: MicroRNA 122 (MIR122), gene 406906
The test can be described thus: LTEA_HepaRG_MIR122: Life Technologies and Expression Analysis (LTEA) Assay for MicroRNA 122 (MIR122) using HepaRG (AID 2283516). Also: the transcript read is the microRNA miR-122. Summed up: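 Differentiated human HepaRG cells were exposed 48 h in serum-free induction medium to eight half-log concentrations (top 100 uM, 0.5% DMSO). Transcript level was measured by TaqMan qRT-PCR, normalized to ACTB, GAPDH and POLR2A, and fitted bidirectionally versus DMSO.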

Read-out in test [11]: matrix metalloproteinase-10 (MMP10), MMP10 (gene 4319)
Put plainly: LTEA_HepaRG_MMP10: Life Technologies and Expression Analysis (LTEA) Assay for matrix metalloproteinase-10 (MMP10) using HepaRG (AID 2283517). The gist of the method: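 HepaRG, collagen I, ~100,000 cells/well; serum-free induction medium; 48 h exposure, duplicate, 8-pt half-log to 100 uM, 0.5% DMSO. Readout: TaqMan qRT-PCR, normalized to ACTB/GAPDH/POLR2A; bidirectional fit vs DMSO.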

Read-out in a further test: MYC, MYC (gene 4609)
The test can be described thus: LTEA_HepaRG_MYC: Life Technologies and Expression Analysis (LTEA) Assay for MYC using HepaRG (AID 2283518). Summed up:
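Differentiated human HepaRG cells, plated 48 h then switched to serum-free induction medium, were exposed in duplicate for 48 h to 8-point half-log series up to 100 uM in 0.5% DMSO. MYC mRNA measured by qRT-PCR, normalized to ACTB/GAPDH/POLR2A.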

Read-out in test [12]: matrix metalloproteinase-3 (MMP3), MMP3 (gene 4314)
Put plainly: LTEA_HepaRG_MMP3: Life Technologies and Expression Analysis (LTEA) Assay for matrix metalloproteinase-3 (MMP3) using HepaRG (AID 2283519). Summed up:
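Differentiated human HepaRG cells, plated 48 h on collagen I, were exposed in duplicate for 48 h in serum-free induction medium to eight half-log concentrations up to 100 uM in 0.5% DMSO. MMP3 mRNA was quantified by TaqMan qRT-PCR, normalised to ACTB, GAPDH and POLR2A.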

Read-out in test [13]: Paternally Expressed 10 (PEG10), PEG10 (gene 23089)
Put plainly: LTEA_HepaRG_PEG10: Life Technologies and Expression Analysis (LTEA) Assay for Paternally Expressed 10 (PEG10) using HepaRG (AID 2283520). Summed up: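 Differentiated HepaRG cells, plated 48 h then switched to serum-free induction medium, were exposed in duplicate for 48 h to eight half-log concentrations topping at 100 uM in 0.5% DMSO. PEG10 mRNA was quantified by TaqMan qRT-PCR, normalised to ACTB, GAPDH and POLR2A.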

Read-out in test [14]: Protein phosphatase 2A (PPP2R4), PTPA (gene 5524)
The test can be described thus: LTEA_HepaRG_PPP2R4: Life Technologies and Expression Analysis (LTEA) Assay for Protein phosphatase 2A (PPP2R4) using HepaRG (AID 2283522). Summed up:
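Differentiated HepaRG cells in serum-free induction medium were exposed in duplicate for 48 h to eight concentrations, top 100 uM with half-log dilutions, in 0.5% DMSO. PPP2R4 mRNA was quantified by TaqMan qRT-PCR, normalized to ACTB, GAPDH and POLR2A.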

Read-out in test [15]: Phosphatase and tensin (PTEN), PTEN (gene 5728)
The test can be described thus: LTEA_HepaRG_PTEN: Life Technologies and Expression Analysis (LTEA) Assay for Phosphatase and tensin (PTEN) using HepaRG (AID 2283523). Summed up: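 Differentiated human HepaRG cells, plated 48 h then switched to serum-free induction medium, were exposed in duplicate for 48 h to eight half-log concentrations up to 100 uM in 0.5% DMSO. PTEN mRNA measured by TaqMan qRT-PCR, normalized to ACTB/GAPDH/POLR2A, bidirectional fit versus DMSO.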

Read-out in test [16]: solute carrier (SLC22A1), SLC22A1 (gene 6580)
The test can be described thus: LTEA_HepaRG_SLC22A1: Life Technologies and Expression Analysis (LTEA) Assay for solute carrier (SLC22A1) using HepaRG (AID 2283524). Summed up: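 Human HepaRG cells were plated 48 h, switched to serum-free induction medium, then exposed in duplicate for 48 h to 8-point half-log series from 100 uM in 0.5% DMSO. SLC22A1 mRNA measured by qRT-PCR, normalized to ACTB/GAPDH/POLR2A, fitted bidirectionally versus DMSO.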

Read-out in test [17]: Pyruvate Dehydrogenase Kinase 4 (PDK4), PDK4 (gene 5166)
The test can be described thus: LTEA_HepaRG_PDK4: Life Technologies and Expression Analysis (LTEA) Assay for Pyruvate Dehydrogenase Kinase 4 (PDK4) using HepaRG (AID 2283525). The gist of the method:
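Differentiated human HepaRG cells, pre-cultured 48 h, were exposed in duplicate for 48 h in serum-free induction medium to eight half-log concentrations up to 100 uM in 0.5% DMSO. PDK4 mRNA was quantified by qRT-PCR, normalized to ACTB, GAPDH and POLR2A, bidirectional fitting versus DMSO.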

Read-out in test [18]: Nuclear factor NF-kappa-B p105 subunit (Homo sapiens) (UniProt P19838)
The test can be described thus: LTEA_HepaRG_NFKB1: Life Technologies and Expression Analysis (LTEA) Assay for Nuclear Factor Kappa B Subunit 1 (NFKB1) using HepaRG (AID 2283521).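 Also: TaqMan qRT-PCR transcript normalised to ACTB GAPDH and POLR2A housekeeping genes.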 Summed up: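 NFKB1 transcript was measured by TaqMan qRT-PCR on Fluidigm arrays, normalised to three housekeeping genes and fitted in both directions against 0.5% DMSO. HepaRG cells were dosed in duplicate for 48 h in serum-free induction medium, eight half-log steps from 100 uM.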

Sequence of Nuclear factor NF-kappa-B p105 subunit (Homo sapiens) (P19838 whole entry, looked up): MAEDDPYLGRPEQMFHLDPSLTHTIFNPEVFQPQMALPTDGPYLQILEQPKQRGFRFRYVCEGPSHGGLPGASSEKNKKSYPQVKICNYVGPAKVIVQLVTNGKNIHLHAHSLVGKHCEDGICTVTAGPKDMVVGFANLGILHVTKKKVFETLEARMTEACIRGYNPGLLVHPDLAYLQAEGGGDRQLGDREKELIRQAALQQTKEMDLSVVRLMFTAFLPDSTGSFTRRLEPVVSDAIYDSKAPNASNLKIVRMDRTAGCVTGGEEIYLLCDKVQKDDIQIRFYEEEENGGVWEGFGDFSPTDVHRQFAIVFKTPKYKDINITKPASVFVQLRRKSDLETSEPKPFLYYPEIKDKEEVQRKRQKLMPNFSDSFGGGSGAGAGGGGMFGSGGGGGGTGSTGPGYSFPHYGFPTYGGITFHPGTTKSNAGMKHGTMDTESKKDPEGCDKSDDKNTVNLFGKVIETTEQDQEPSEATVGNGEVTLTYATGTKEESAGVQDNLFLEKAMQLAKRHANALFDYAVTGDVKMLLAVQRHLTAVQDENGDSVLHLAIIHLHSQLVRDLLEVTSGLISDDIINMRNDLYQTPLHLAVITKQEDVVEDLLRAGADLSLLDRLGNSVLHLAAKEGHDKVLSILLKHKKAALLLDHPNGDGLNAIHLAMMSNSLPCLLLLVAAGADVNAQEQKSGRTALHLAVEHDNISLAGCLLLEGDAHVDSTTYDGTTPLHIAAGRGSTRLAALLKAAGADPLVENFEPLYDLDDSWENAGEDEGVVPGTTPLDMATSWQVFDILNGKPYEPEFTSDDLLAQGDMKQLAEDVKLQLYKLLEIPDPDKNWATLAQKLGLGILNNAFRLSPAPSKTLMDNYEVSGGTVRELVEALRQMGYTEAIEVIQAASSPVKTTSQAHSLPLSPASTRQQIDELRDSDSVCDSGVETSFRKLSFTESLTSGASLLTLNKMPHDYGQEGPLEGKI

In the case of `COc1cc(S(=O)(=O)O)c(C)cc1N=Nc1c(O)ccc2cc(S(=O)(=O)O)ccc12`, the outcome in test [1], in test [2], in test [3], in [4], in [5] and in [6] was inactive. The outcome was “inactive” in test [7]; “inactive” in [8]; “inactive” in test [9]; “inactive” in [10]; “inactive” in [11]; “inactive” with MYC, MYC (gene 4609). In addition, the call in test [12], in test [13], in test [14], in test [15], in test [16] and in test [17] was inactive.
The term AC50 denotes the concentration giving half of the maximal activity seen. Take `CCOC(=O)CCC(=O)OCC`: the molecule was called inactive in test [1], in test [2], in test [3], in [4], in test [5] and in test [6]. Further, the outcome in test [7] was “inactive”; in test [8], “inactive”; in test [10], “inactive”; in test [11], “inactive”; with MYC, MYC (gene 4609), “inactive”; in [12], “inactive”. Besides, the outcome in [13], in test [14], in test [16] and in [17] was inactive. Besides, the AC50 was 85 µM (active) in test [9] and 81.2 µM (active) in test [15].
In the case of `Cc1cccc(C)c1O`, the outcome in [1], in test [2], in test [3], in test [4], in test [5] and in test [6] was inactive. The outcome was “inactive” in test [7]; “inactive” in [8]; “inactive” in test [9]; “inactive” in [10]; “inactive” in test [11]; “inactive” with MYC, MYC (gene 4609). Moreover, the outcome in [13], in [18], in [14], in [15], in test [16] and in test [17] was inactive.
Consider `CCCc1cc(=O)[nH]c(=S)[nH]1`, for which the molecule was called inactive in test [1], in test [2], in test [3], in test [4], in test [5] and in test [6]. The outcome in test [7] was “inactive”; in test [8] it was “inactive”; in test [9], “inactive”; in [10], “inactive”; in test [11], “inactive”; with MYC, MYC (gene 4609) it was “inactive”. Also, the molecule was classed as inactive in [13], in [14], in [15], in test [16] and in test [17].
